Screening results (PubChem BioAssay)
Only some compounds are listed: those with a hit (about 2.3% of all), similar ones and a draw of the others.
CHRM1 PAM: human CHRM1 positive allosteric modulation. activation, % at 3 µM. P11229. hit rate 0.088% among 360,000. AID 588819. CHO-K1 hM1, Fluo-8 calcium fluorescence, ACh EC20; 0% = ACh EC20, 100% = maximal ACh; in the data active = activation above about 19%, passing the limit was not always enough
Target sequence (P11229 whole entry, looked up): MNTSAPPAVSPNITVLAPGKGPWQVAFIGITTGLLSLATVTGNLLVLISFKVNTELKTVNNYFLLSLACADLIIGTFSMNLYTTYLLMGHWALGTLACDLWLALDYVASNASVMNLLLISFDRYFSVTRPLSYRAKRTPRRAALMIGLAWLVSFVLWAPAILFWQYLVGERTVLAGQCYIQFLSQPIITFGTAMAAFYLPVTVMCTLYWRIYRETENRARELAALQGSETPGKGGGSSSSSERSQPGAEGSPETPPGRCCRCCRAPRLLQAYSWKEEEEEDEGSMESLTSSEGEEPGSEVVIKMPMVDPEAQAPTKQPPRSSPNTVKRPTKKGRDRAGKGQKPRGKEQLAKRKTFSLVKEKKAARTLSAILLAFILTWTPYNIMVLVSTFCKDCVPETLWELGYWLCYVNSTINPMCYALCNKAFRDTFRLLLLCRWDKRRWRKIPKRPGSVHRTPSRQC
M1 PAM parental: M1 PAM counterscreen hit in parental CHO-K1 cells. ATP EC20, Fluo-8 calcium fluorescence; 0% at ATP EC20, 100% at ATP max. activation, % at 3 µM. hit rate 0.02% among 360,000. AID 602247;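 active = activation above the run cutoff, the mean activation of all test compounds plus 3 SD, cut at about 40% in these data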;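 note: peak over basal fluorescence ratio in a 140 s read after ATP addition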
CHO-K1 Ca antag: nonselective inhibitor or artifact in parental CHO-K1 cells; hit rate 0.6% among 360,000; inhibition, % at 3 µM; ATP-induced calcium, Fluo-8 fluorescence; AID 602250;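 active = inhibition above a per-plate cutoff, the plate's mean sample inhibition plus 3 SD, cut at about 24% in these data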;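 note: 0% = DMSO plus EC80 ATP and 100% = DMSO alone without ATP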
M1 ag parental: counter-screen for M1 agonists: effect in parental CHO-K1 cells | Fluo-8 calcium fluorescence; scaled to maximal ATP response, vehicle zero | activation, % at 3 µM | hit rate 0.48% among 360,000 | AID 602248; in the data active = activation above about 15%;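 note: untransfected CHO-K1 host cells lacking M1 receptor as counterscreen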
M1 antag: blocks human M1 muscarinic receptor | P11229 | CHO-K1 hM1, Fluo-8 calcium fluorescence, ACh EC80 antagonist | inhibition, % at 3 µM | hit rate 1.3% among 360,000;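 active = percent inhibition above its own plate's cutoff, namely the mean of that plate's compound wells plus 3 SD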;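 note: peak over basal fluorescence ratio during 140 s after agonist addition; 0% = ACh EC80 plus DMSO and 100% = DMSO alone without agonist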
M1 ag: human M1 muscarinic receptor agonism | AID 588814 | CHO-K1 hM1, Fluo-8 calcium fluorescence, agonist mode; 0% DMSO, 100% acetylcholine EC100 | hit rate 0.33% among 360,000 | activation, % at 3 µM | P11229;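 active = activation above the run's mean compound activation plus 3 SD, cut at about 16% in these data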;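 note: peak over basal fluorescence ratio within a 140 s kinetic read after compound addition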
The depositor's hits bear a star; . = no result shown.

SMILES	CHRM1 PAM	M1 PAM parental	CHO-K1 Ca antag	M1 ag parental	M1 antag	M1 ag
Fc1ccc(C2N(c3ccccc3)C(=S)N3CCCN23)cc1 (centres undefined)	-19.9	-19.5	10.2	0.0	24.9	-7.5
Cc1cccc(C)c1NC(=O)C1CCCN(CCCc2ccccc2)C1 (centres undefined)	-24.0	16.1	-4.0	1.6	96.6*	-7.1
CC(C)(C)S(=O)N1Cc2cc(=O)n(Cc3ccccc3)c(CCO)c2[C@H]1CCO (some centres undefined)	0.7	-3.6	-6.7	0.3	-5.9	-2.0
CCOC(=O)C1CCCN(C(=O)C(C)Oc2ccc(Cl)cc2Cl)C1 (centres undefined)	-7.0	0.3	-5.2	0.6	-2.2	21.2*
NC(=O)COc1ccccc1/C=C1/SC(=O)N(CC(=O)N2CCc3ccccc3C2)C1=O	-4.6	6.8	-1.0	3.0	-4.7	-0.7
CC1(c2ccc3c(c2)OCCO3)NC(=O)N(CC(=O)Nc2c(F)cccc2F)C1=O (centres undefined)	7.9	-14.0	-10.2	1.2	-5.6	2.8
CCOC(=O)c1cn(Cc2ccccc2)c2cc(C)nn2c1=O	0.3	14.4	-15.2	0.8	-5.8	-1.2
CC1(C)Oc2ccc3ccc(=O)oc3c2/C(=C/Nc2cccc(O)c2)C1=O	-12.2	-10.1	29.4*	1.1	14.0	-2.4
Cn1cc(-c2csc(C(O)c3ccc(F)c(F)c3)n2)cn1 (centres undefined)	8.4	7.2	0.4	2.2	-13.2	1.1
Cc1cccc(CSC(Nc2ccc(F)cc2)=C(C#N)C#N)c1	-12.7	-0.4	28.0*	13.4	20.2	2.7
O=c1c2ccccc2nc(/C=C/c2ccc([N+](=O)[O-])cc2)n1CCCO	1.9	21.5	-2.7	3.3	5.4	-5.1
C=CCn1cccc(C(=O)Nc2ccc(OC)c(OC)c2)c1=O	0.5	1.4	4.8	15.5*	0.0	-3.1
COc1ccc(/C=N/NC(=O)C(=O)/C=C2\NC3(CCCC3)Cc3ccccc32)cc1	24.7*	2.5	4.9	0.8	-1.0	14.4
CN1CCN(C(=O)/C(=C/c2ccccc2)c2ccccc2)CC1	-20.7	24.8	-4.7	8.7	98.5*	-7.2
CC(C)C(=O)NC(=S)Nc1ccc(S(=O)(=O)Nc2nccs2)cc1	6.8	7.0	5.0	16.3*	-4.0	-12.0
C=CCN(CC=C)S(=O)(=O)c1ccc2nc(NC(=O)C(C)C)sc2c1	-5.6	43.3*	-14.5	33.2*	-5.5	23.9*
CCN=C(NCC)SC1CC(=O)N(c2cccc(OC)c2)C1=O (centres undefined)	-14.3	8.6	-5.7	7.8	32.0*	-0.2
CC(C)c1ccc(-n2c(-c3ccccc3)c[n+]3c2CCc2ccccc2-3)cc1	-21.2	1.2	32.1*	11.0	25.6	-13.1
O=C1NC[C@H](CCCCN2CCN(Cc3ccccc3)C(=O)C2=O)N(CC2CCCCC2)C1=O	.	14.5	-14.2	0.7	.	.
CCC(Oc1ccccc1)C(=O)Nc1ccc(S(=O)(=O)Nc2ncccn2)cc1 (centres undefined)	9.1	14.6	-11.8	0.9	-14.7	-1.0
COc1cc(CN2CCC(Cc3ccccc3)CC2)c([N+](=O)[O-])cc1OC	8.4	14.9	-18.1	0.2	-16.8	-3.3
CCOC(=O)c1ccc(NC(=O)c2nc[nH]c2C(=O)N[C@@H](C)CO)cc1	4.0	7.7	0.2	1.3	-11.4	-3.9
CC(C)CC(=O)N1CCC(N(CCc2ccccc2)Cc2ccccc2)CC1	-27.0	19.8	-14.2	0.1	56.9*	-8.0
Cc1cccc(N=C2C(=O)Nc3c(Cl)cccc32)c1	4.2	19.7	-13.2	0.2	-9.9	-1.5
CC1(C)CC[C@]2(C(=O)O)CC[C@]3(CO)C(=CCC4[C@@]5(C)C[C@H](O)[C@H](O)[C@@](C)(C(=O)O)C5CC[C@]43C)[C@@H]2C1 (some centres undefined)	26.6*	0.6	-16.4	-0.2	-7.8	8.0
CCN(CC)c1ccc(NC(=O)COC(=O)C2CCN(c3ccc(C(F)(F)F)cn3)CC2)cc1	8.9	15.5	6.5	0.7	-10.9	-3.5
CC1=NN(c2ccccc2)C(=O)/C1=C\C=C1/N(C)c2ccccc2C1(C)C	-12.2	-1.5	13.6	32.0*	25.9*	22.9*
Cc1ccccc1-c1cc2c(nn1)-c1ccccc1C2=O	2.8	-7.2	25.2*	0.1	-23.1	3.0
